# Calls of active or inactive are those of the source. The calls were made as follows: active = hit-call score of the fitted dose curve at least 0.9, where 1 is the maximum; inactive = score below 0.9.
# What was measured:
# Details in all cases: mRNA level, 48 h; actives raise or lower the signal
# [1] = read-out: Cytochrome P450 3A4 (Homo sapiens) (UniProt P08684); test: LTEA_HepaRG_CYP3A4: Life Technologies and Expression Analysis (LTEA) Assay for CYP3A4 using HepaRG (AID 2283487)
# Outline: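 Differentiated HepaRG cells, plated 48 h, then dosed 48 h in serum-free induction medium with 0.5% DMSO, 8 half-log concentrations up to 100 uM, duplicate. CYP3A4 mRNA by qRT-PCR, normalized to ACTB/GAPDH/POLR2A; bidirectional fit versus DMSO.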
# [2] = read-out: DNA damage-inducible transcript 3 (DDIT3), DDIT3 (gene 1649); test: LTEA_HepaRG_DDIT3: Life Technologies and Expression Analysis (LTEA) Assay for DNA damage-inducible transcript 3 (DDIT3) using HepaRG (AID 2283488)
# Outline: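 DDIT3 transcript was quantified by qRT-PCR with ACTB/GAPDH/POLR2A normalization after 48 h chemical treatment of differentiated HepaRG cells in 0.5% DMSO. Dosing was eight-point, half-log, top 100 uM, duplicate wells. Curves fitted bidirectionally versus DMSO.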
# [3] = read-out: Pro-epidermal growth factor (Homo sapiens) (UniProt P01133); test: LTEA_HepaRG_EGF: Life Technologies and Expression Analysis (LTEA) Assay for Epidermal growth factor (EGF) using HepaRG (AID 2283489)
# Outline: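 EGF transcript measured by Fluidigm TaqMan qRT-PCR with three housekeeping genes for normalization, 48 h after dosing HepaRG cultures in duplicate (top 100 uM, half-log steps, 0.5% DMSO vehicle). Gain or loss relative to DMSO fitted.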
# [4] = read-out: Early growth response protein 1 (EGR1) transcription factor, EGR1 (gene 1958); test: LTEA_HepaRG_EGR1: Life Technologies and Expression Analysis (LTEA) Assay for Early growth response protein 1 (EGR1) transcription factor using HepaRG (AID 2283490)
# Outline: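 HepaRG, 48 h exposure, 8-pt half-log series from 100 uM, 0.5% DMSO vehicle; EGR1 transcript by TaqMan qRT-PCR (Fluidigm array), housekeeping-normalized; bidirectional fit relative to DMSO baseline.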
# [5] = read-out: Ezrin (EZR), EZR (gene 7430); test: LTEA_HepaRG_EZR: Life Technologies and Expression Analysis (LTEA) Assay for Ezrin (EZR) using HepaRG (AID 2283491)
# Outline: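 EZR transcript levels came from Fluidigm qRT-PCR and were normalized to three housekeeping genes after 48 h chemical exposure of HepaRG cells. Dosing used an 8-point half-log series with a 100 uM top concentration in 0.5% DMSO, tested in duplicate; both directions were fitted versus vehicle.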
# CYP3A5 (gene 1577) = test: LTEA_HepaRG_CYP3A5: Life Technologies and Expression Analysis (LTEA) Assay for CYP3A5 using HepaRG (AID 2283493)
# Outline: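 mRNA levels were quantified by qRT-PCR on Fluidigm arrays and normalized to three housekeeping genes. Differentiated HepaRG cells received 48 h exposure (top 100 uM, half-log steps, 0.5% DMSO vehicle, duplicate); bidirectional fitting versus DMSO.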
# [6] = read-out: Fatty Acid-Binding Protein 1 (FABP1), FABP1 (gene 2168); test: LTEA_HepaRG_FABP1: Life Technologies and Expression Analysis (LTEA) Assay for Fatty Acid-Binding Protein 1 (FABP1) using HepaRG (AID 2283494)
# Outline: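 qRT-PCR readout of FABP1 transcript (normalized to three housekeeping genes) after 48 h chemical exposure of HepaRG cells; eight concentrations, half-log steps, max 100 uM, 0.5% DMSO vehicle; gain or loss fitted relative to DMSO baseline.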
# [7] = read-out: Cytochrome P450 4A22 (Homo sapiens) (UniProt Q5TCH4); test: LTEA_HepaRG_CYP4A22: Life Technologies and Expression Analysis (LTEA) Assay for Cytochrome P450 4A22 (CYP4A22) using HepaRG (AID 2283495)
# Outline: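 Gene expression measured by qRT-PCR against three housekeeping genes (ACTB, GAPDH, POLR2A), with gain or loss fitted relative to 0.5% DMSO vehicle. HepaRG cultures received 48 h chemical treatment, top concentration 100 uM, half-log steps, duplicate wells.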
# [8] = read-out: Cytochrome P450 7A1 (Homo sapiens) (UniProt P22680); test: LTEA_HepaRG_CYP7A1: Life Technologies and Expression Analysis (LTEA) Assay for Cytochrome P450 7A1 (CYP7A1) using HepaRG (AID 2283496)
# Outline: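 HepaRG, 48 h exposure, 8-pt half-log series from 100 uM, 0.5% DMSO vehicle, duplicates. Readout: TaqMan qRT-PCR mRNA vs three housekeeping genes; bidirectional curve fit against DMSO baseline.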
# [9] = read-out: Glutathione S-Transferase (GSTA2), GSTA2 (gene 2939); test: LTEA_HepaRG_GSTA2: Life Technologies and Expression Analysis (LTEA) Assay for Glutathione S-Transferase (GSTA2) using HepaRG (AID 2283497)
# Outline: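 qRT-PCR readout of GSTA2 transcript, normalized to three housekeeping genes, fitted bidirectionally against 0.5% DMSO baseline. Differentiated HepaRG cells received compound for 48 h at 8 concentrations (top 100 uM, half-log steps).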
# [10] = read-out: Glutamate-cysteine ligase catalytic (GCLC), GCLC (gene 2729); test: LTEA_HepaRG_GCLC: Life Technologies and Expression Analysis (LTEA) Assay for Glutamate-cysteine ligase catalytic (GCLC) using HepaRG (AID 2283498)
# Outline: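 HepaRG, 48 h exposure, 8-pt half-log series from 100 uM, 0.5% DMSO vehicle; TaqMan qRT-PCR for GCLC mRNA, housekeeping-normalized; bidirectional curve fit vs DMSO baseline.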
# [11] = read-out: growth arrest and DNA damage 45 (GADD45G), GADD45G (gene 10912); test: LTEA_HepaRG_GADD45G: Life Technologies and Expression Analysis (LTEA) Assay for growth arrest and DNA damage 45 (GADD45G) using HepaRG (AID 2283499)
# Outline: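 GADD45G transcript level by qRT-PCR (housekeeping-normalized: ACTB, GAPDH, POLR2A) after 48 h chemical treatment of a single HepaRG lot in serum-free induction medium; eight-point half-log series up to 100 uM in 0.5% DMSO, duplicates, up- or down-regulation scored.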
# [12] = read-out: Glutamate-cysteine ligase regulatory (GCLM), GCLM (gene 2730); test: LTEA_HepaRG_GCLM: Life Technologies and Expression Analysis (LTEA) Assay for Glutamate-cysteine ligase regulatory (GCLM) using HepaRG (AID 2283500)
# Outline: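 GCLM expression quantified by qRT-PCR, normalized to three housekeeping genes, after 48 h chemical treatment of HepaRG cells in duplicate at 8 concentrations (top 100 uM, half-log steps, 0.5% DMSO). Changes fitted both directions against vehicle.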
# [13] = read-out: Glutathione S-transferase M3 (GSTM3), GSTM3 (gene 2947); test: LTEA_HepaRG_GSTM3: Life Technologies and Expression Analysis (LTEA) Assay for Glutathione S-transferase M3 (GSTM3) using HepaRG (AID 2283501)
# Outline: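 GSTM3 transcript levels came from Fluidigm TaqMan qRT-PCR normalized to three housekeeping genes, fitted in both directions against DMSO. HepaRG cultures received chemicals for 48 h in serum-free induction medium (0.5% DMSO), 8 half-log concentrations up to 100 uM, duplicate.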
# [14] = read-out: Heat shock 70 kDa protein 1 (HSPA1A), gene 3303; test: LTEA_HepaRG_HSPA1A: Life Technologies and Expression Analysis (LTEA) Assay for Heat shock 70 kDa protein 1 (HSPA1A) using HepaRG (AID 2283502)
# Outline: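 HSPA1A expression measured by qRT-PCR with ACTB/GAPDH/POLR2A normalization; curves fitted in both directions relative to DMSO vehicle. Exposure: 48 h in HepaRG cells, duplicate 8-point half-log series from 100 uM, 0.5% DMSO, serum-free induction medium.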
# [15] = read-out: Hypoxia-inducible factor 1-alpha (Homo sapiens) (UniProt Q16665); test: LTEA_HepaRG_HIF1A: Life Technologies and Expression Analysis (LTEA) Assay for Hypoxia-inducible factor 1 (HIF1A) Trancription factor using HepaRG (AID 2283503)
# Outline: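 HIF1A transcript level read by qRT-PCR (ACTB, GAPDH, POLR2A normalization) after 48 h chemical exposure of HepaRG cultures. Eight half-log concentrations, top 100 uM, 0.5% DMSO vehicle, duplicates; bidirectional curve fit against DMSO baseline.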
# [16] = read-out: 3-Hydroxy-3-Methylglutaryl-CoA Synthase 2 (HMGCS2), HMGCS2 (gene 3158); test: LTEA_HepaRG_HMGCS2: Life Technologies and Expression Analysis (LTEA) Assay for 3-Hydroxy-3-Methylglutaryl-CoA Synthase 2 (HMGCS2) using HepaRG (AID 2283504)
# Outline: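 Readout is HMGCS2 transcript by qRT-PCR, housekeeping-normalised (ACTB/GAPDH/POLR2A) and fitted bidirectionally against 0.5% DMSO. Differentiated HepaRG cells received chemicals 48 h, duplicate wells, eight half-log concentrations topping at 100 uM.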
# HGF (gene 3082) = test: LTEA_HepaRG_HGF: Life Technologies and Expression Analysis (LTEA) Assay for Hepatocyte Growth Facto (HGF) using HepaRG (AID 2283505)
# Outline: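 HGF transcript was quantified by TaqMan qRT-PCR against three housekeeping genes after 48 h treatment of HepaRG cells. Exposure ran in duplicate over eight half-log steps topping at 100 uM in 0.5% DMSO vehicle.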
# [17] = read-out: Insulin Like Growth Factor 1 (IGF1), IGF1 (gene 3479); test: LTEA_HepaRG_IGF1: Life Technologies and Expression Analysis (LTEA) Assay for Insulin Like Growth Factor 1 (IGF1) using HepaRG (AID 2283506)
# Outline: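 Expression measured by TaqMan qRT-PCR on a Fluidigm array, with three housekeeping genes for normalisation, after 48 h treatment of HepaRG cells. Top concentration 100 uM with half-log steps, 0.5% DMSO vehicle, bidirectional fit.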
# [18] = read-out: Intercellular Adhesion Molecule 1 (ICAM1), ICAM1 (gene 3383); test: LTEA_HepaRG_ICAM1: Life Technologies and Expression Analysis (LTEA) Assay for Intercellular Adhesion Molecule 1 (ICAM1) using HepaRG (AID 2283507)
# Outline: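 ICAM1 transcript levels measured by qRT-PCR, normalized to three housekeeping genes (ACTB, GAPDH, POLR2A), after 48 h chemical exposure of HepaRG cells. Duplicate eight-point half-log series from 100 uM in 0.5% DMSO; gain or loss fitted against vehicle.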
# Chain of Hypoxia-inducible factor 1-alpha (Homo sapiens) (Q16665 whole entry, looked up): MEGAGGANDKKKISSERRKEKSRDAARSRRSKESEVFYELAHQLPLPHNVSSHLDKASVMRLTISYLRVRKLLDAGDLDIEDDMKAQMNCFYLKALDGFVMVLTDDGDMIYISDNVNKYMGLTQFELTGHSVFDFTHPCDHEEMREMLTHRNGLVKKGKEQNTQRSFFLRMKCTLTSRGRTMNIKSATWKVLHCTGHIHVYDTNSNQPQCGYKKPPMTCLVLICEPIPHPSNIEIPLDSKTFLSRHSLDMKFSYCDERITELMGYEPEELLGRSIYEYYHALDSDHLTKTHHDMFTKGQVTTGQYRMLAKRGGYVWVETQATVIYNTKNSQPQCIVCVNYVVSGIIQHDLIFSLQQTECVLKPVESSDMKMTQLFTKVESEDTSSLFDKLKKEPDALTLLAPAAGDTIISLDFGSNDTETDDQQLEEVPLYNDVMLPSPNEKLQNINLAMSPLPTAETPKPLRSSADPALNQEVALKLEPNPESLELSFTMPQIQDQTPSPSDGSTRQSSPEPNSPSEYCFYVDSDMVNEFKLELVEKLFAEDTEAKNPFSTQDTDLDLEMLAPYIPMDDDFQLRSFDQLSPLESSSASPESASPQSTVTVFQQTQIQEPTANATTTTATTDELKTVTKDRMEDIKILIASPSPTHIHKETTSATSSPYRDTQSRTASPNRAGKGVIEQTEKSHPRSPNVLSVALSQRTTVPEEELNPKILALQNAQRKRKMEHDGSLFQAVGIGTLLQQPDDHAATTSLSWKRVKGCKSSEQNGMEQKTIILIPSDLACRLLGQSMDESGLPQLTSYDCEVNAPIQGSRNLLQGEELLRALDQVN
# Chain of Cytochrome P450 3A4 (Homo sapiens) (P08684 whole entry, looked up): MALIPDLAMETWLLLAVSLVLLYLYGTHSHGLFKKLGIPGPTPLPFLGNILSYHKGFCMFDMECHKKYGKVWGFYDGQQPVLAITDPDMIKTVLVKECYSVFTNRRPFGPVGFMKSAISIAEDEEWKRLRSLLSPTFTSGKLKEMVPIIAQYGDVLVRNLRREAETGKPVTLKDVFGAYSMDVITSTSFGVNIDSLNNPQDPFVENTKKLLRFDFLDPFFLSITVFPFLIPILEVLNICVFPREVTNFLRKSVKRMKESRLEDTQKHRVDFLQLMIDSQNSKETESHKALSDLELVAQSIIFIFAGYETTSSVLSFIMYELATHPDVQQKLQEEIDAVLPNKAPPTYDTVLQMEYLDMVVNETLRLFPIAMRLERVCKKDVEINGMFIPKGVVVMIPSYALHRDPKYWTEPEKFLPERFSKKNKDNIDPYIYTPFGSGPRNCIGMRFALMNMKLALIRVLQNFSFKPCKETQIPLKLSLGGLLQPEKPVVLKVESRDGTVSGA
structure (smiles),measurement,setting,value
CSC(C)(C)C=NO,outcome,[1],inactive
same,outcome,[2],inactive
same,outcome,[3],inactive
same,outcome,[4],inactive
same,outcome,[5],inactive
same,outcome,CYP3A5 (gene 1577),inactive
same,outcome,[6],inactive
same,outcome,[7],inactive
same,outcome,[8],inactive
same,outcome,[9],inactive
same,outcome,[10],inactive
same,outcome,[11],inactive
same,outcome,[12],inactive
same,outcome,[13],inactive
same,outcome,[14],inactive
same,outcome,[15],inactive
same,outcome,[16],inactive
same,outcome,HGF (gene 3082),inactive
same,outcome,[17],inactive
same,outcome,[18],inactive
CC(Cl)(Cl)C(=O)O,outcome,[1],inactive
same,outcome,[2],inactive
same,outcome,[3],inactive
same,outcome,[4],inactive
same,outcome,[5],inactive
same,outcome,CYP3A5 (gene 1577),inactive
same,outcome,[6],inactive
same,outcome,[7],inactive
same,outcome,[8],inactive
same,outcome,[9],inactive
same,outcome,[10],inactive
same,outcome,[11],inactive
same,outcome,[12],inactive
same,outcome,[13],inactive
same,outcome,[14],inactive
same,outcome,[15],inactive
same,outcome,[16],inactive
same,outcome,HGF (gene 3082),inactive
same,outcome,[17],inactive
same,outcome,[18],inactive
CCOc1ccc(C(C)(C)COCc2cccc(Oc3ccccc3)c2)cc1,AC50,[1],4.91 µM (active)
same,outcome,[2],inactive
same,AC50,[3],15 µM (active)
same,outcome,[4],inactive
same,outcome,[5],inactive
same,outcome,CYP3A5 (gene 1577),inactive
same,outcome,[6],inactive
same,outcome,[7],inactive
same,AC50,[8],26.8 µM (active)
same,outcome,[9],inactive
same,outcome,[10],inactive
same,outcome,[11],inactive
same,outcome,[12],inactive
same,outcome,[13],inactive
same,outcome,[14],inactive
same,outcome,[15],inactive
same,outcome,[16],inactive
same,outcome,HGF (gene 3082),inactive
same,AC50,[17],12.4 µM (active)
same,outcome,[18],inactive
CCCCN(CCCC)N=O,outcome,[1],inactive
same,outcome,[2],inactive
same,outcome,[3],inactive
same,outcome,[4],inactive
same,outcome,[5],inactive
same,outcome,CYP3A5 (gene 1577),inactive
same,outcome,[6],inactive
same,outcome,[7],inactive
same,outcome,[8],inactive
same,outcome,[9],inactive
same,outcome,[10],inactive
same,outcome,[11],inactive
same,outcome,[12],inactive
same,outcome,[13],inactive
same,outcome,[14],inactive
same,outcome,[15],inactive
same,outcome,[16],inactive
same,outcome,HGF (gene 3082),inactive
same,outcome,[17],inactive
same,outcome,[18],inactive
c1cc2c3c(cccc3c1)CC2,outcome,[1],inactive
same,outcome,[2],inactive
same,outcome,[3],inactive
same,outcome,[4],inactive
same,outcome,[5],inactive
same,outcome,CYP3A5 (gene 1577),inactive
same,outcome,[6],inactive
same,outcome,[7],inactive
same,outcome,[8],inactive
same,outcome,[9],inactive
same,outcome,[10],inactive
same,outcome,[11],inactive
same,outcome,[12],inactive
same,outcome,[13],inactive
same,outcome,[14],inactive
same,outcome,[15],inactive
same,outcome,[16],inactive
same,outcome,HGF (gene 3082),inactive
same,outcome,[17],inactive
same,outcome,[18],inactive
ClC(Cl)c1ccccc1,outcome,[1],inactive
same,outcome,[2],inactive
same,outcome,[3],inactive
same,outcome,[4],inactive
same,outcome,[5],inactive
same,outcome,CYP3A5 (gene 1577),inactive
same,outcome,[6],inactive
same,outcome,[7],inactive
same,outcome,[8],inactive
same,outcome,[9],inactive
same,outcome,[10],inactive
same,outcome,[11],inactive
same,outcome,[12],inactive
same,outcome,[13],inactive
same,outcome,[14],inactive
same,outcome,[15],inactive
same,outcome,[16],inactive
same,outcome,HGF (gene 3082),inactive
same,outcome,[17],inactive
same,outcome,[18],inactive
